Assay results published in PubChem BioAssay.

molecular target: Homeobox protein Hox-A13 (Mus musculus) (UniProt Q62424); assay: inhibitors of HoxA13-DNA binding, primary screen, biochemical, fluorescence polarization, labeled oligonucleotide (AID 1185); conditions: 15 min, higher = more signal, called active from +8 up or from −8 down
Sequence (Q62424 whole entry, looked up): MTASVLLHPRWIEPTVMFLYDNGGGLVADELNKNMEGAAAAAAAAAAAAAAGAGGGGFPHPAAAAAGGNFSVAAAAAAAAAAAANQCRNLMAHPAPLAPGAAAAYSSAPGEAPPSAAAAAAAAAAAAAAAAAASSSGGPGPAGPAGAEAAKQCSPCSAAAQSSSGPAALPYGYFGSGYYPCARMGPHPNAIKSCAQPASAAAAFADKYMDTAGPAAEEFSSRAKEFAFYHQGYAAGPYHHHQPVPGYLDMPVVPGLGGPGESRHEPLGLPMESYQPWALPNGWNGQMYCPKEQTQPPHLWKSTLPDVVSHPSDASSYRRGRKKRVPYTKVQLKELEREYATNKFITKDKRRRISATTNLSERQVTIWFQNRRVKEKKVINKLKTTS

z-score, inactive:
C=CCOC(=O)[C@@H]1[C@H]2C(=O)O[C@H](c3ccccc3)[C@H](c3ccccc3)N2[C@H](c2ccc(OCCOC(=O)[C@H]3C[C@H]4C(=O)N[C@@H](CCCCN(C)C)C(=O)N4[C@H]3c3cccc(OCCO)c3)cc2)[C@@]12C(=O)Nc1ccc(I)cc12 -0.599, O=C1O[C@@H](c2ccccc2)[C@@H](c2ccccc2)N2[C@@H](c3ccccc3OCCO)[C@]3(C(=O)Nc4ccc(C#CCCO)cc43)[C@@H](C(=O)N3CCN(c4ncccn4)CC3)[C@H]12 -1.33, CC1CC/C=C\[C@H]2OC34C=CCN(C(C)C)C(=O)[C@H]3N(CCCCCO)C(=O)[C@@H]4C2C(=O)O1 (stereo partly specified) -3.89, CCOC(=O)C1=CC[C@@H](c2ccccc2C(F)(F)F)N(S(=O)(=O)c2ccc(C)cc2)C1 -2.64, COC(=O)[C@@]1(Cc2ccccc2)[C@H]2c3cc(C(=O)N4CCCC4)n(Cc4ccsc4Br)c3C[C@H]2CN1C(=O)c1ccccc1 -3.29, Cc1ccc(S[C@]2(C(=O)O)CC(=O)N(Cc3ccccc3Cl)[C@@H]2c2ccc(CO)cc2)cc1 -2.09, C[C@]1(C(=O)O)c2ccccc2C(=O)N(Cc2ccccc2)[C@H]1c1ccc(CO)cc1 -1.72, COCCCNC(=O)[C@@]1(Sc2ccc(C)cc2)CC(=O)N(C2Cc3ccccc3C2)[C@@H]1c1ccc(CO)cc1I -2.28, CCOC(=O)C[C@H]1[C@H](OC(=O)c2ccc(-c3ccccc3)cc2)[C@@H](NC(=O)C2CCCCC2)c2cc(OCCCO)ccc2N1C(=O)c1ccccc1 -2.07, CCCC=C(CCC)[C@@H](NP(=O)(c1ccccc1)c1ccccc1)c1ccc(C(F)(F)F)cc1 -1.19, O=C1c2ccccc2[C@@]2(Cc3ccccc3N(C3CC3)C2=O)[C@H](c2ccc(CO)cc2)N1C1CCCCC1 -2.14, [N-]=[N+]=NCc1ccccc1C[C@]1(C(=O)NCC(O)CO)N=C(c2ccc(OCCCO)cc2)O[C@H]1c1ccccc1CN=[N+]=[N-] (stereo partly specified) -0.829, C=C(C(=O)CC[C@H](OC(=O)c1cccnc1)c1ccc(CO)o1)C(C)C -5.25, CC(C)N1CC=CC23O[C@@H]4C=CCOC(=O)[C@@H]4[C@H]2C(=O)N(C(C)CO)[C@@H]3C1=O (stereo partly specified) -3.67, COc1cc2c(cc1OC)CN(C(=O)[C@@H]1[C@H]3C(=O)O[C@H](c4ccccc4)[C@H](c4ccccc4)N3[C@H](c3ccccc3OCCO)[C@@]13C(=O)Nc1ccc(C#CC4(O)CCCCCC4)cc13)CC2 2.22, COc1ccc(NN2C(C(O)c3ccccn3)C=CC3C(=O)N(C4CCCCC4)C(=O)C32)cc1 (stereo unspecified) -4.39, O=C(O)[C@H]1C[C@H]2C(=O)N3CCC[C@H]3C(=O)N2[C@H]1c1cccc(OCCO)c1 -3.62, CCOC(=O)C[C@H]1[C@H](OC(=O)Cc2ccc3c(c2)OCO3)[C@@H](NC(=O)Cc2ccc(OC)cc2)c2cc(OCCCO)ccc2N1C(=O)c1ccccc1 -2.51, O=c1cccc(-c2cccc(Cl)c2)o1 -0.814, COC(=O)[C@@]1(Cc2ccccc2)[C@H]2c3cc(C(=O)N4CCCC4)[nH]c3C[C@H]2CN1C(=O)c1ccccc1 -1.8, C=C(CCCC)/C(=C/C[C@@H](OC(C)=O)c1ccc(CO)o1)c1cc(C(=O)OC)ccc1OC -4.83, CC(C)CN1C(=O)[C@@]2(Cc3ccccc31)c1ccccc1C(=O)N(Cc1ccccc1C(F)(F)F)[C@H]2c1ccc(CO)cc1 0.0026, CCOC(=O)C[C@H]1[C@H](OC(=O)Cc2ccc3c(c2)OCO3)[C@@H](NC(=O)C2CCCCC2)c2cc(OCCCO)ccc2N1C(=O)c1ccc2ccccc2n1 -3.76, C[C@@H](OCc1ccccc1)C1NC(=O)[C@@]23C(=O)N[C@@H](Cc4ccccc4)C2[C@H](C)[C@@]2(C)O[C@H]2C3/C=C/C/C=C\CNC(=O)CNC1=O (stereo partly specified) -7.11, C=C(C(=O)CC[C@H](OC(C)=O)c1cccc(OCCO)c1)C(C)C -4.74, CC=CC(O)C1C=CC2C(=O)N(c3ccccc3)C(=O)C2N1Nc1ccc([N+](=O)[O-])cc1 (stereo unspecified) -3.01, CC(C)C(O)C1C=CC2C(=O)N(C)C(=O)C2N1Nc1ccccc1 (stereo unspecified) -1.81, O=C1c2ccccc2[C@](Cc2ccccc2I)(C(=O)NCc2ccccc2)[C@H](c2ccc(CO)cc2)N1C1CCCCC1 -2.27, O=C1C2C=CC(C(O)c3cc(C(F)(F)F)cc(C(F)(F)F)c3)N(Nc3ccc([N+](=O)[O-])cc3)C2C(=O)N1c1ccccc1 (stereo unspecified) -3.06, CC(C)(C)OC(=O)CC[C@]1(C(=O)NCCN2CCOCC2)N=C(c2ccc(OCCCO)cc2)O[C@H]1c1ccccc1 -4.62, C=CC[C@@H](OC(=O)Nc1ccc(OC)cc1)c1ccc(OCCO)cc1 -5.86, O=C1NC(=O)C2C1C=CC(C(O)c1ccc3c(c1)OCO3)N2Nc1ccccn1 (stereo unspecified) -1.69, Cc1ccc(S[C@]2(C(=O)NC(C)C)CC(=O)N(C3Cc4ccccc4C3)[C@@H]2c2ccc(CO)cc2I)cc1 -2.24, COc1ccc([Si](C)(C)[C@H]2[C@H](CCO)O[C@@]3(C(=O)N(Cc4cccc(N5CCCCC5=O)c4)c4ccccc43)[C@@H]2C)cc1 -5.06, COc1ccc([Si](C)(C)[C@H]2[C@H](CC(=O)N3Cc4ccccc4C[C@H]3CO)O[C@@]3(C(=O)N(Cc4cccc(N5CCCCC5=O)c4)c4ccccc43)[C@@H]2C)cc1 -3.09, NC(=O)NCC#Cc1ccc2c(c1)[C@]1(C(=O)N2)[C@H](C(=O)Nc2nc3ccccc3s2)[C@H]2C(=O)O[C@H](c3ccccc3)[C@H](c3ccccc3)N2[C@@H]1c1ccc(O)cc1 0.916
